Here are results for 32 compounds from the supplement of paper PMC10720658.

Where a name gives a salt, the structure may show the parent alone. ± gives the standard deviation of the averaged measurements.

This experiment concerns AEK1 (Tb927.3.2440). The experiment is described as follows: percent reduction in TR-FRET probe signal relative to DMSO control; higher = stronger displacement of ATP-site probe (binding). The note with it: 1 µM; incubation time 1 h.

`CS(=O)(=O)CCNCc1ccc(-c2ccc3ncnc(Nc4ccc(OCc5cccc(F)c5)c(Cl)c4)c3c2)o1` [Lapatinib]: the “percent reduction in TR-FRET probe signal” value (from here on “percent reduction”) stood at 6.42 ± 9.8%.

As to `C=CC(=O)Nc1cccc(Oc2nc(Nc3ccc(N4CCN(C)CC4)cc3OC)ncc2Cl)c1`, the “percent reduction” value is 3 ± 23%. The figure for `CCc1cccc(CC)c1NC(=O)N1Cc2[nH]nc(NC(=O)c3ccc(N4CCN(C)CC4)cc3)c2C1` is 29.3 ± 8.1%; for `CN1CCN(c2nc(C3=C(c4c[nH]c5ccccc45)C(=O)NC3=O)c3ccccc3n2)CC1` [Sotrastaurin] it is -7.1 ± 1.4%; for `Cc1ccc(Nc2nccc(N(C)c3ccc4c(C)n(C)nc4c3)n2)cc1S(N)(=O)=O` [Pazopanib HCl] it is 3.07 ± 12%. Consider `CCN(CCO)CCCOc1ccc2c(Nc3cc(CC(=O)Nc4cccc(F)c4)n[nH]3)ncnc2c1` [Barasertib (AZD1152-HQPA)], for which the “percent reduction” value was -5.79 ± 4.7%. The figure for `Cc1cc(C)c(/C=C2\C(=O)Nc3ccccc32)[nH]1` [Semaxanib (SU5416)] is 2.37 ± 8.9%. On to `N[C@@H]1CCCN(c2c(/C=C3\SC(=O)NC3=O)cccc2-c2ccccc2)C1`, for which the “percent reduction” value was -4.54 ± 7.8%. The figure for `CC(O)C(=O)O.CC(O)C(=O)O.CN1CCN(c2ccc3nc(-c4c(N)c5c(F)cccc5[nH]c4=O)[nH]c3c2)CC1` [Dovitinib (TKI-258) Dilactic Acid] is 10.5 ± 12%. The figure for `c1cncc(CN2CCC(n3ncc4c(N5CCOCC5)nc(-c5ccc6[nH]ccc6c5)nc43)CC2)c1` is 6.62 ± 13%; for `O=C1NC(=O)C(c2ccccc2[N+](=O)[O-])=C1Nc1ccc(O)c(Cl)c1` it is -2.58 ± 9.4%; for `CC(C)(C)c1cc(NC(=O)Nc2ccc(-c3cn4c(n3)sc3cc(OCCN5CCOCC5)ccc34)cc2)no1` [Quizartinib (AC220)] it is 9.26 ± 2.9%. Consider `COc1cc2ncnc(Nc3ccc(Cl)cc3F)c2cc1OC`, for which the “percent reduction” value came out at 4.47 ± 2.8%.

Regarding `Cl.Cl.NC1(c2ccc(-c3nc4ccn5c(=O)[nH]nc5c4cc3-c3ccccc3)cc2)CCC1`, the “percent reduction” value was -1.31 ± 6.8%. The figure for `Nc1cccc(-c2cc3c(Oc4cccc(O)c4)ncnc3[nH]2)c1` is 18.7 ± 22%. For `C[C@@H]1COC(Nc2ccc3ncnc(Nc4ccc(OCc5nccs5)c(Cl)c4)c3c2)=N1` [Varlitinib], the “percent reduction” value turned out to be 11.3 ± 2.9%. Regarding `S=C(NCc1ccc2c(c1)OCO2)N1CCN(c2ncnc3c2oc2ccccc23)CC1` [Amuvatinib (MP-470)], the “percent reduction” value is 3.8 ± 9.9%. The figure for `CNC(=O)Nc1ccc(-c2nc(N3CC4CCC(C3)O4)c3cnn(C4CCC5(CC4)OCCO5)c3n2)cc1` is -1.55 ± 9.3%; for `NC(=O)c1cccc(-c2cc(Nc3ccc(OC(F)(F)F)cc3)ncn2)c1` it is -4.38 ± 9.6%; for `CC(C)(C)c1ccc(S(=O)(=O)/C=C/C#N)cc1` it is -17 ± 7.6%. With `CC(C)n1nc(-c2ccc3oc(N)nc3c2)c2c(N)ncnc21`, the “percent reduction” value is -2.53 ± 6.7%. The figure for `CS(=O)(=O)N1CCc2c(-c3cnc(N)nc3)nc(N3CCOCC3)nc21` is -5.47 ± 9.1%. The figure for `CN(c1ncccc1CNc1nc(Nc2ccc3c(c2)CC(=O)N3)ncc1C(F)(F)F)S(C)(=O)=O` is 46.8 ± 0.66%; for `COc1cc2ncnc(Oc3ccc(CC(=O)Nc4cnn(C(C)C)c4)cc3)c2cc1OC` it is 5.15 ± 13%; for `CC(C)N(CCC(=O)c1ccc2ccccc2c1)Cc1ccccc1.Cl` it is 1.95 ± 3.1%.

As to `Cc1[nH]c(/C=C2\C(=O)Nc3ccc(S(=O)(=O)N(C)c4cccc(Cl)c4)cc32)c(C)c1C(=O)N1CCN(C)CC1`, the “percent reduction” value was found to be 34.1 ± 16%. The figure for `CCc1cnn2c(NCc3ccc[n+]([O-])c3)cc(N3CCCC[C@H]3CCO)nc12` is -4.69 ± 4.1%. The figure for `CCc1nc(-c2cccc(C)c2)c(-c2ccnc(NC(=O)c3ccccc3)c2)s1` is -2.96 ± 11%. Consider `COc1cc2nccc(Oc3ccc(NC(=O)C4(C(=O)Nc5ccc(F)cc5)CC4)cc3)c2cc1OC`, for which the “percent reduction” value was -3.97 ± 6.1%.

For `O=C(c1ccc(F)c(F)c1Nc1ccc(I)cc1F)N1CC(O)([C@@H]2CCCCN2)C1` [Cobimetinib (GDC-0973, RG7420)], the “percent reduction” value amounted to 2.36 ± 13%. `Cc1cc(Nc2ncc3c(n2)N(C)C(=O)N(c2cc(NC(=O)c4cccc(C(F)(F)F)c4)ccc2C)C3)n(C)n1`: the “percent reduction” value is 5.55 ± 14%. In the case of `Cc1ccc(NC(=O)c2ccc(CN3CCN(C)CC3)cc2)cc1Nc1nc(-c2cccnc2)cs1` [Masitinib (AB1010)], the “percent reduction” value is -4.2 ± 7%.
